Measured values: PubChem BioAssay (NCI)
Where “and” joins values, the source holds several entries; their conditions need not be identical. Equal entries are not always repeated. The panel holds about 79,000 compounds, 15% with a hit somewhere; the sample as a whole holds those more often. A number with no mark means an inactive call. Calls of active or inactive are those of the source. No stated cut-off is given here; in the data, active means growth inhibition above about 70%; inactive means the rest.

Tests used:
[1] = NCI Yeast Anticancer Drug Screen. Data for the rad50 strain (AID 155);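 further: 0% = growth of vehicle-only cultures of the same strain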; conditions: S. cerevisiae rad50 strain growth inhibition, hits give high values
Summary of the method: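 Inhibition values express reduced yeast growth in compound-treated cultures relative to vehicle-treated controls.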

[2] = NCI Yeast Anticancer Drug Screen. Data for the mec2-1 strain (AID 157); conditions: S. cerevisiae mec2-1 strain, hits give high values
Summary of the method: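 Readout is yeast growth inhibition, normalised to vehicle-treated controls, in the mec2-1 strain exposed to compound.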

[3] = NCI Yeast Anticancer Drug Screen. Data for the sgs1 mgt1 strain (AID 161);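 further: 0% = growth of cultures given vehicle only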; conditions: S. cerevisiae sgs1 mgt1 strain, hits give high values
Summary of the method: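 This yeast growth screen uses a strain with defined DNA-repair lesions; compound-treated growth is compared with vehicle-treated growth.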

[4] = NCI Yeast Anticancer Drug Screen. Data for the cln2 rad14 strain (AID 165);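 further: 0% = growth equal to vehicle treated cultures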; conditions: S. cerevisiae cln2 rad14 strain, hits give high values
Summary of the method: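 Relative to vehicle controls, growth inhibition of compound-treated cln2 rad14 yeast was recorded.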

[5] = NCI Yeast Anticancer Drug Screen. Data for the bub3 strain (AID 167); conditions: S. cerevisiae bub3 mutant strain, hits give high values
Summary of the method: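 Steps: expose the mutant yeast strain to compound; grow alongside vehicle-treated cultures; measure growth; express inhibition against the vehicle cultures.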

[6] = NCI Yeast Anticancer Drug Screen. Data for the mlh1 rad18 strain (AID 175); conditions: S. cerevisiae mlh1 rad18 strain growth inhibition, hits give high values
Summary of the method: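 Test agents were incubated with a yeast strain of defined genotype (DNA damage repair defect). Inhibition of growth was derived by comparison with vehicle-exposed cultures.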

[7] = at 5.0 µM (retest, dose inferred, filed as 0.5)
[8] = at 50.0 µM (retest, dose inferred, filed as 5.0)

Row | Structure (SMILES) | growth inhibition [1, 7] | growth inhibition [1, 8] | growth inhibition ([1]; at 50.0 µM) | growth inhibition [2, 7] | growth inhibition [2, 8] | growth inhibition ([2]; at 50.0 µM) | growth inhibition [3, 7] | growth inhibition [3, 8] | growth inhibition ([3]; at 50.0 µM) | growth inhibition [4, 7] | growth inhibition [4, 8] | growth inhibition ([4]; at 50.0 µM) | growth inhibition [5, 7] | growth inhibition [5, 8] | growth inhibition ([5]; at 50.0 µM) | growth inhibition [6, 7] | growth inhibition [6, 8] | growth inhibition ([6]; at 50.0 µM)
1 | CCCCCCC1CC2(Cl)C(Cl)=C(Cl)C1(Cl)C2(Cl)Cl (centres undefined) | 32% | 99% (active) | 99.7% (active) | 34% | 100% (active) | 99.8% (active) | 53% | 99% (active) | 99.8% (active) | 19% | 99% (active) | 99.6% (active) | 20% | 99% (active) | 99.7% (active) | 54% | 99% (active) | 99.5% (active)
2 | CC1C2C=CC1C(c1c3ccc(=O)c(O)c-3oc3c(O)c(O)ccc13)C2C(=O)O (centres undefined) | 11% | 33% | 17% | -1% | 10% | 47.8% | 2% | 33% | 53% | -23% | 0% | -35.2% | 9% | 37% | -8.35% | 7% | 35% | 8.3%
3 | CCC[CH2][Pb]([CH2]CCC)([O]C(C)=O)[O]C(C)=O | 99% (active) | 99% (active) | 90% (active) | 63% | 99% (active) | 93.1% (active) | 99% (active) | 94% (active) | 94% (active) | 92% (active) | 98% (active) | 92.3% (active) | 99% (active) | 98% (active) | 92.2% (active) | 100% (active) | 99% (active) | 91.5% (active)
4 | Cc1ccc2c(c1)SP(=S)(c1ccccc1)N2 (centres undefined) | 6% | 99% (active) | 99.2% (active) | 4% | 99% (active) | 99.5% (active) | 8% | 97% (active) | 99.3% (active) | 15% | 97% (active) | 54.4% | 0% | 99% (active) | 98.8% (active) | 3% | 99% (active) | 98% (active)
5 | CCOC(=O)C(NC(=O)C(Cc1ccc(N(CCCl)CCCl)cc1)NC(C)=O)C(C)C (centres undefined) | -4% | -9% | 17.5% and 11.7% | -1% | -1% | 11.3% and -1.25% | -5% | 7% | 37.2% and -1.2% | -1% | -2% | 67.7% and -2.95% | -2% | -2% | 19.1% and -22.9% | -4% | -1% | 18.9% and -0.25%
6 | O=C(c1ccc(Br)cc1)C1C(c2ccccc2)N1C1CCCCC1 (centres undefined) | 1% | 79% (active) | 95.7% (active) | 0% | 73% (active) | 96.6% (active) | -1% | 72% (active) | 96.5% (active) | -4% | 58% | 94.2% (active) | 4% | 94% (active) | 95% (active) | -2% | 86% (active) | 91% (active)
7 | CC[n+]1c(/C=C/c2ccc(N(CCCl)CCCl)cc2)ccc2cc(I)ccc21 | 99% (active) | 99% (active) | 91% (active) | 99% (active) | 99% (active) | 90.8% (active) | 99% (active) | 99% (active) | 89.5% (active) | 99% (active) | 99% (active) | 88.9% (active) | 99% (active) | 99% (active) | 91.5% (active) | 99% (active) | 99% (active) | 88.7% (active)
8 | CC/C(=C/c1ccc2c(c1)OCO2)[N+](=O)[O-] | 89% (active) | 99% (active) | 99.3% (active) | 59% | 99% (active) | 99.8% (active) | 68% | 99% (active) | 99.7% (active) | 28% | 100% (active) | 99.1% (active) | 83% (active) | 99% (active) | 98.5% (active) | 66% | 99% (active) | 99.4% (active)
9 | O=C(CCl)OCC(Cl)Cl | 3% | 2% | 1.25% | 4% | 2% | -2.5% | 1% | 6% | 10.4% | 2% | -4% | 19.6% | -2% | -3% | 6.65% | 9% | 3% | 20.6%
10 | Clc1c(CI)ccc(CI)c1Cl | 22% | 79% (active) | 98.7% (active) | 60% | 90% (active) | 97.2% (active) | 17% | 74% (active) | 98.7% (active) | 34% | 85% (active) | 54.3% | 62% | 89% (active) | 87.2% (active) | 82% (active) | 96% (active) | 97.5% (active)
11 | COc1ccc(C(Cc2ccc(Cl)c(Cl)c2)NCCO)cc1 (centres undefined) | -16% | 37% | 75% (active) | -5% | -1% | 23.3% | -35% | 27% | 31.1% | -2% | 10% | 11.9% | 4% | 32% | 59.1% | 3% | 48% | 86.2% (active)
12 | COC1=C(C)C(=O)C2=C(C1=O)C(CO)N1C(C#N)C3CC4C(C1C2N1CCOC41)N3C (centres undefined) | 39% | 51% | 75.8% (active) and 75.5% (active) | 9% | 52% | 85.8% (active) and 89.7% (active) | 20% | 47% | 77.3% (active) and 77.7% (active) | 44% | 80% (active) | 85.1% (active) and 85% (active) | 19% | 76% (active) | 83.2% (active) and 87.9% (active) | 19% | 49% | 78.7% (active) and 81% (active)
13 | [I][Hg][I].c1ccc(N=P(c2ccccc2)(c2ccccc2)c2ccccc2)cc1 | 99% (active) | 99% (active) | 99.3% (active) | 100% (active) | 100% (active) | 99.6% (active) | 100% (active) | 99% (active) | 99.6% (active) | 99% (active) | 99% (active) | 98.7% (active) | 99% (active) | 99% (active) | 99.3% (active) | 99% (active) | 99% (active) | 99.3% (active)
14 | c1ccc2c(c1)[As]=c1ccccc1=[As]2 (centres undefined) | 65% | 99% (active) | 89% (active) | 95% (active) | 99% (active) | 91.5% (active) | 58% | 99% (active) | 92% (active) | 36% | 99% (active) | 92.1% (active) | 91% (active) | 98% (active) | 90.2% (active) | 72% (active) | 99% (active) | 91.4% (active)
15 | CN1C(=O)CC[C@@]2(C)C1=CC[C@H]1[C@@H]3CC[C@H](O)[C@@]3(C)CC[C@@H]12 | 7% | 64% | -9.15% | 0% | 43% | 14.9% | 12% | 79% (active) | 55% | 13% | 40% | -3.4% | 3% | 63% | 62.1% | 6% | 52% | 15.1%
16 | CCC[CH2][Sn]([CH2]CCC)([CH2]CCC)[O]C(=O)C[N+](C)(C)c1cc[c]([Hg][c]2ccc(N(C)C)cc2)cc1 | 99% (active) | 99% (active) | 98.6% (active) and 97.8% (active) | 100% (active) | 100% (active) and 99% (active) | 99.5% (active) | 100% (active) | 98% (active) and 99% (active) | 99.1% (active) and 99.2% (active) | 99% (active) | 99% (active) | 98.4% (active) and 98.9% (active) | 99% (active) | 99% (active) | 98.8% (active) and 99.1% (active) | 99% (active) | 99% (active) | 99% (active) and 99.2% (active)
17 | COC1NC(=O)NC(=O)C1=[N+]=[N-] (centres undefined) | -152% | -50% | 31.6% | -44% | -39% | 9.25% | -60% | -33% | 1.3% | -54% | -55% | 27.6% | -58% | -55% | -17.7% | -120% | -136% | 21.9%
18 | CCCCC1C(=O)NC(=S)N(c2ccccc2)C1=O (centres undefined) | -4% | -1% | -1.75% | -3% | 11% | -1.25% | 3% | 17% | 7.5% | -2% | -7% | 34.2% | 0% | 4% | 11.1% | -9% | 1% | 13.8%
